# In the OligoGym collection:
# Biological target: TMEM18
# Test: pooled miR-30 sensor sort-seq; sequence = guide strand
# Details: shRNA
# Note: reference of the scale not given here.
row,Sequence,sensor-assay potency score (higher = more potent)
1,TATAGAAATGAACATCCCCCTG,-1.12
2,TATTTAAATAAAACAACGGTTT,-1.16
3,TAGCTTCGGGAGGACAAGCAGG,-1.33
4,TAGACTAAGATGACTAGACACA,-0.939
5,TTTCAAACCATGAGTCAGCTGG,0.141
6,TCTGTAGTCTGTAGCTTCGGGA,-0.977
7,ATCTGTAGTCTGTAGCTTCGGG,-0.359
8,TAGTCTGTAGCTTCGGGAGGAC,-0.482
9,TATATTTATAATTAGTACTAGT,-0.393
10,ATAATCTCCAGTTCATCGCAGC,-0.328
11,ATAACCACAATGATCATGGCAT,0.502
12,TATTTCGAAAATAATCTCCAGT,-0.177

# Biological target: TMEM200C
# Test: as above
# Details: shRNA
row,Sequence,sensor-assay potency score (higher = more potent)
1,TTGGCTTTCCGCTTGCGCTTGG,0.0739
2,ATTTTGGTCTTCTTGTCCCGGT,-0.495
3,TTTGCTGCCACTGCTACTGCTG,-0.287
4,TTCTTGTCCCGGTTCTCGTGGA,-0.413
5,TCCAGTTCTTCTTCTACCCCTA,-0.433
6,TTGAGCTTGTCAGAGTGCAGGT,0.387
7,TTGACCAGCTACTGCGTCCAAG,-1.14
8,TTTTGGTCTTCTTGTCCCGGTT,-1.07
9,TTGCGCTTGGGTATCTGGCTTG,-0.405
10,TTGTAAACTGCCTCTGCACCGG,-0.336
11,TTTCACCACCACCACGTCGTTC,-1.27
12,AATCATGATGAGTTTCTCCTTG,-0.235
